Measured values reported in PubChem BioAssay AID720597 (Broad Institute, 2013).
Results with a measured potency or affinity are listed apart. Activity calls are given as the source filed them.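 How the source made its calls: active means fitted half-maximal dose no more than twice the top valid tested dose, for compounds that lower signal; inconclusive means fit invalid, or curve flat with activity between -70 and -30; inactive means potency past limit, curve flat within ±30, or signal increasing.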

molecular target: NAD-dependent protein deacylase sirtuin-5, mitochondrial (Homo sapiens) (UniProt Q9NXA8); assay: blockers of sirtuin-5 peptide desuccinylation – biochemical, fluorescence imaging, cherry-pick, set 6, dose response (AID 720597); conditions: Purified SirT5, succinyl-peptide-AMC/trypsin fluorescence; series mostly up to 15 µM;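 further: lower AMC signal can also come from blocking the trypsin step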
Sequence (Q9NXA8 whole entry, looked up): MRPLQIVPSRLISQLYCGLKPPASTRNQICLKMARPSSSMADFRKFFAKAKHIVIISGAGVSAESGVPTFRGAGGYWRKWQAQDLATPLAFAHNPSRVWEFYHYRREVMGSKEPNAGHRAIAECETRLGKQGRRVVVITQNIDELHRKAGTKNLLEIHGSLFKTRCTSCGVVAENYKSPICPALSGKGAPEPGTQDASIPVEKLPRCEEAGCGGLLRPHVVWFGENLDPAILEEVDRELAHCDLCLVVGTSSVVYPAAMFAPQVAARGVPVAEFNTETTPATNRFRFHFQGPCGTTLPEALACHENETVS

SMILES	outcome
COc1ccc(S(=O)(=O)Nc2ccc3c(c2)C(=O)N([C@H](C)CO)C[C@H](C)[C@@H](CN(C)Cc2ccc(C(F)(F)F)cc2)OCCCC[C@@H](C)O3)cc1	inactive
C[C@H]1CN([C@@H](C)CO)S(=O)(=O)c2ccc(C3=CCCCC3)cc2O[C@@H]1CN(C)S(=O)(=O)c1ccc(F)cc1	inactive
O=C(C[C@H]1CC[C@H]2[C@@H](COC[C@@H](O)CN2S(=O)(=O)c2cccc(Cl)c2)O1)Nc1ccc(-c2ccccc2)cc1	inactive
Cc1ccc(S(=O)(=O)Nc2ccc3c(c2)C(=O)N([C@@H](C)CO)C[C@H](C)[C@H](CN(C)S(=O)(=O)c2ccccc2)OCCCC[C@@H](C)O3)cc1	inactive
COc1ccc(S(=O)(=O)Nc2ccc3c(c2)C(=O)N([C@@H](C)CO)C[C@@H](C)[C@H](CN(C)Cc2ccc(C(F)(F)F)cc2)OCCCC[C@H](C)O3)cc1	inactive
O=C(NCC[C@H]1CC[C@@H](NC(=O)Nc2cc(F)ccc2F)[C@H](CO)O1)Nc1ccc(F)cc1	inactive
C[C@H]1CN([C@@H](C)CO)C(=O)c2cc(C#Cc3cccc(F)c3)cnc2O[C@@H]1CN(C)CC1CCCC1	inactive
C[C@H](CO)N1C[C@H](C)[C@H](CN(C)C(=O)NC2CCCCC2)Oc2ccc(NC(=O)Nc3ccccc3)cc2C1=O	inactive
C[C@H]1CN([C@@H](C)CO)C(=O)c2cc(NC(=O)C3CCCCC3)ccc2O[C@@H]1CN(C)CC1CC1	inactive
C[C@H](CO)N1C[C@H](C)[C@@H](CN(C)Cc2ccc(Oc3ccccc3)cc2)Oc2ccc(NS(=O)(=O)c3ccc(Cl)cc3)cc2CC1=O	inactive
